ChEMBL document CHEMBL2218924, “A broad activity screen in support of a chemogenomic map for kinase signalling research and drug discovery” (Biochem J, 2013)

Experiments:
[1] = molecular target: T1, Tyrosine-protein kinase ITK/TSK (Homo sapiens) (UniProt Q08881); details: at 10 µM
T1 sequence (whole entry): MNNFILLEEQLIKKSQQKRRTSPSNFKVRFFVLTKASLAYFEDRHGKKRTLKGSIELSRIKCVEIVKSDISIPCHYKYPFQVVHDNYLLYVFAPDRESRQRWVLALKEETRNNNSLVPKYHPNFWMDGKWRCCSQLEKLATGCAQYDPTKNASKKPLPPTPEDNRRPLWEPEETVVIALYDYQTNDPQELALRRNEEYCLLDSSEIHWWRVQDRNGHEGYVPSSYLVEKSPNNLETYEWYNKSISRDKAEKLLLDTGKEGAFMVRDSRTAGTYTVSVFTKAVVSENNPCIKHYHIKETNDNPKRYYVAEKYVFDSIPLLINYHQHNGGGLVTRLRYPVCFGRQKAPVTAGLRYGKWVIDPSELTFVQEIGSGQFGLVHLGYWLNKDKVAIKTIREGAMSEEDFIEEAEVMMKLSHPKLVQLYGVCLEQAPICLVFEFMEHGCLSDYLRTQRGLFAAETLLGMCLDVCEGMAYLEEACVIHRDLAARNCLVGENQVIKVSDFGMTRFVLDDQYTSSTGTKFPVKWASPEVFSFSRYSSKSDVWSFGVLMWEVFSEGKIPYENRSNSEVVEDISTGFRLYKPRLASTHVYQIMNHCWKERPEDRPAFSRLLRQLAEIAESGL

[2] = molecular target: Tyrosine-protein kinase JAK2 (Homo sapiens) (UniProt O60674); details: at 1 µM
[3] = molecular target: Tyrosine-protein kinase JAK2 (Homo sapiens) (UniProt O60674); details: at 10 µM
[4] = molecular target: T2, Tyrosine-protein kinase JAK3 (Homo sapiens) (UniProt P52333); details: at 1 µM
T2 sequence (whole entry): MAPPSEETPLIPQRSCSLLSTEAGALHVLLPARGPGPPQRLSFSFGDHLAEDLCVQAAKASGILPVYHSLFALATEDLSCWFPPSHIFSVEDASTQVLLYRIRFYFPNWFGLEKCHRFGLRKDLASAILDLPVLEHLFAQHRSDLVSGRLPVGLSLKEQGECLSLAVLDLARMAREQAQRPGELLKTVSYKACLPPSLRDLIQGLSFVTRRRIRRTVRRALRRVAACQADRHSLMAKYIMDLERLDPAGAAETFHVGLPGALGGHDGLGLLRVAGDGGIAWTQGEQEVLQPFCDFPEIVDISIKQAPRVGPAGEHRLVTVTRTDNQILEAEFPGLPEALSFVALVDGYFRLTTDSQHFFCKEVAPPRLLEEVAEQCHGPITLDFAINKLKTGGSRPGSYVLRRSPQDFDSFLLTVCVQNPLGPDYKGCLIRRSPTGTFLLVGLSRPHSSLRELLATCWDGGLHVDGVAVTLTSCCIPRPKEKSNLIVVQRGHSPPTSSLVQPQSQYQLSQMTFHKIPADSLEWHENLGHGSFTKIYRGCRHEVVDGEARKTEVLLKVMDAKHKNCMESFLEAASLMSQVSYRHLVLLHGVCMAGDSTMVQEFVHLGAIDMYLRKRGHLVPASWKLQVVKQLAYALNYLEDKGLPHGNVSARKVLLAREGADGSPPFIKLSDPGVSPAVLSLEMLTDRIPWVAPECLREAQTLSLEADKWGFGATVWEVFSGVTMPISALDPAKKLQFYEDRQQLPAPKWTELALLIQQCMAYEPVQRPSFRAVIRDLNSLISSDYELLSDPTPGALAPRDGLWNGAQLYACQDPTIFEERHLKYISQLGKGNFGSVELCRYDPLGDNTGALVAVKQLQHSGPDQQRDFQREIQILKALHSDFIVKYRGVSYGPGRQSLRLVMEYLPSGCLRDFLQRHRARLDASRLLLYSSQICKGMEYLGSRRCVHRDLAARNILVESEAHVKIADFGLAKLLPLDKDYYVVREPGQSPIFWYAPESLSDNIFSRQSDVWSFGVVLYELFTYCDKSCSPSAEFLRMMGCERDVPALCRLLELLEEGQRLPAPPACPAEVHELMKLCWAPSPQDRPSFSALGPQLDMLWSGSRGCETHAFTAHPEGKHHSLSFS

[5] = molecular target: T2, Tyrosine-protein kinase JAK3 (Homo sapiens); details: at 10 µM
[6] = molecular target: Mitogen-activated protein kinase 8 (Homo sapiens) (UniProt P45983); details: at 1 µM
[7] = molecular target: Mitogen-activated protein kinase 8 (Homo sapiens) (UniProt P45983); details: at 10 µM
[8] = molecular target: Mitogen-activated protein kinase 9 (Homo sapiens) (UniProt P45984); details: at 10 µM
[9] = molecular target: Mitogen-activated protein kinase 10 (Homo sapiens) (UniProt P53779); details: at 1 µM
[10] = molecular target: Mitogen-activated protein kinase 10 (Homo sapiens) (UniProt P53779); details: at 10 µM
[11] = molecular target: Vascular endothelial growth factor receptor 2 (Homo sapiens) (UniProt P35968); details: at 1 µM
[12] = molecular target: Vascular endothelial growth factor receptor 2 (Homo sapiens) (UniProt P35968); details: at 10 µM
[13] = molecular target: LIM domain kinase 1 (Homo sapiens) (UniProt P53667); details: at 1 µM
[14] = molecular target: LIM domain kinase 1 (Homo sapiens) (UniProt P53667); details: at 10 µM
[15] = molecular target: T3, Serine/threonine-protein kinase STK11 (Homo sapiens) (UniProt Q15831); details: at 10 µM
T3 sequence (whole entry): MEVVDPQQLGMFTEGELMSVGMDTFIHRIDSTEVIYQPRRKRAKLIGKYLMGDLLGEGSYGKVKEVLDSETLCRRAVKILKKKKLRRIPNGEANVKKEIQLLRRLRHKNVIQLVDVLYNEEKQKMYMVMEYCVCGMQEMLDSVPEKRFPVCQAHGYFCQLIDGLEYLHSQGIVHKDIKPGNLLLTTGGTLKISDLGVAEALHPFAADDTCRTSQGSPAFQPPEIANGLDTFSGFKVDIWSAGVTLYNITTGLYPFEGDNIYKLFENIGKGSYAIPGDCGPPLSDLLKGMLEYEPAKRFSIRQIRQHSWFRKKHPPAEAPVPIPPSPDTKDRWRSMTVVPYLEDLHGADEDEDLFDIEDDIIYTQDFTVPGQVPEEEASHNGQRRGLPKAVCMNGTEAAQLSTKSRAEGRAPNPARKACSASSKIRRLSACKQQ

[16] = molecular target: Serine/threonine-protein kinase 10 (Homo sapiens) (UniProt O94804); details: at 1 µM
[17] = molecular target: Serine/threonine-protein kinase 10 (Homo sapiens) (UniProt O94804); details: at 10 µM
[18] = molecular target: Tyrosine-protein kinase Lck (Homo sapiens) (UniProt P06239); details: at 1 µM
[19] = molecular target: Mitogen-activated protein kinase 9 (Homo sapiens) (UniProt P45984); details: at 1 µM
[20] = molecular target: T3, Serine/threonine-protein kinase STK11 (Homo sapiens); details: at 1 µM

Sequence of Mitogen-activated protein kinase 9 (Homo sapiens) (P45984 whole entry, looked up): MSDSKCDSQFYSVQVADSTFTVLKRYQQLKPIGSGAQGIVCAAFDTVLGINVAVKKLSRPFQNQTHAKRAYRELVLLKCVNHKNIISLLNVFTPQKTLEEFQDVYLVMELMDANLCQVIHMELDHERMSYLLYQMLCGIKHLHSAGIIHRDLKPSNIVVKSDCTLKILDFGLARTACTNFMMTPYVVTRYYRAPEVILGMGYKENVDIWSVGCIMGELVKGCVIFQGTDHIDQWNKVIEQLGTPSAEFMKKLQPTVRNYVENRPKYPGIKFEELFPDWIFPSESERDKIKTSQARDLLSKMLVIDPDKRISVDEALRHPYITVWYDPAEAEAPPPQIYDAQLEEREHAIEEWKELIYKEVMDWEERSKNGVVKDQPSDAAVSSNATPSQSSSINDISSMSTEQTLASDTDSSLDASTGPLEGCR
Sequence of Mitogen-activated protein kinase 8 (Homo sapiens) (P45983 whole entry): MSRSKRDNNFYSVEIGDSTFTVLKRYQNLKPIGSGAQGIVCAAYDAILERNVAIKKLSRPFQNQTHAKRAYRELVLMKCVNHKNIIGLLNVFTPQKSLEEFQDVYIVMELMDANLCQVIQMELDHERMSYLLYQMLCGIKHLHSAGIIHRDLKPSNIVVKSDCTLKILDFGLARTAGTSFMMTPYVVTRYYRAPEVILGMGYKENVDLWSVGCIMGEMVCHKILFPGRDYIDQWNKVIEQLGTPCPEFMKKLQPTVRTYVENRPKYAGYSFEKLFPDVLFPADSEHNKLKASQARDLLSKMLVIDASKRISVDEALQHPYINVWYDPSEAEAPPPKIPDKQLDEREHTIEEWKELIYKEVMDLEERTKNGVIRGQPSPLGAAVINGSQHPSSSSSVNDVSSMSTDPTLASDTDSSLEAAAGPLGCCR
Sequence of LIM domain kinase 1 (Homo sapiens) (P53667 whole entry, looked up, the tested form may be a part): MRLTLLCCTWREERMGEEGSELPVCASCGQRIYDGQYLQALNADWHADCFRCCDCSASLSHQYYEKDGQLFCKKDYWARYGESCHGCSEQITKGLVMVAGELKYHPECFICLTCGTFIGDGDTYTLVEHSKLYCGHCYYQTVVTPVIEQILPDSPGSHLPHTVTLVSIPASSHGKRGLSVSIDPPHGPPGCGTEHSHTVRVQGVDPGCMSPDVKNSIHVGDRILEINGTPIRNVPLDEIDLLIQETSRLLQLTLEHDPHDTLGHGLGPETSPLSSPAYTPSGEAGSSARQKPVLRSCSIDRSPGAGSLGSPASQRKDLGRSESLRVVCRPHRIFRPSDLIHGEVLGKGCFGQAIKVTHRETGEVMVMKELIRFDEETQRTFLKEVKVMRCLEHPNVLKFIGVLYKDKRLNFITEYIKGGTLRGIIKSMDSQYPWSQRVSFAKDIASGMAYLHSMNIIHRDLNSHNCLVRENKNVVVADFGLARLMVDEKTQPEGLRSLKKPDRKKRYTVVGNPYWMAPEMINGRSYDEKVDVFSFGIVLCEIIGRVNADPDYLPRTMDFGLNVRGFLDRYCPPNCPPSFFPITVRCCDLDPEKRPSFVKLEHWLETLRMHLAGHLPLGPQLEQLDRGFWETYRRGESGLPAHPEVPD
Sequence of Mitogen-activated protein kinase 10 (Homo sapiens) (P53779 whole entry): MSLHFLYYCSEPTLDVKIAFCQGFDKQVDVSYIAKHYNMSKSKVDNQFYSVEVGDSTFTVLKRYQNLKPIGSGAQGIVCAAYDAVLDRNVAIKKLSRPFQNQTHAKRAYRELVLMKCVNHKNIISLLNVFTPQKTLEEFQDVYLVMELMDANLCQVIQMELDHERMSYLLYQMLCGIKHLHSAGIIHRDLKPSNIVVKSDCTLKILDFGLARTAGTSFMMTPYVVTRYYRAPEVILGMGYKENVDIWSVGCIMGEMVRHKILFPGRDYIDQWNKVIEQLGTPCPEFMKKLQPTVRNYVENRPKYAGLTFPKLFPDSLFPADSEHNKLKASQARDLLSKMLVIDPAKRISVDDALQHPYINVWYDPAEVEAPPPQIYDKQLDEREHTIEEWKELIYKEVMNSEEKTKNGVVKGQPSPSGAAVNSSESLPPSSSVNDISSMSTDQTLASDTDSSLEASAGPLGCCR
Sequence of Vascular endothelial growth factor receptor 2 (Homo sapiens) (P35968 whole entry, the tested form may be a part): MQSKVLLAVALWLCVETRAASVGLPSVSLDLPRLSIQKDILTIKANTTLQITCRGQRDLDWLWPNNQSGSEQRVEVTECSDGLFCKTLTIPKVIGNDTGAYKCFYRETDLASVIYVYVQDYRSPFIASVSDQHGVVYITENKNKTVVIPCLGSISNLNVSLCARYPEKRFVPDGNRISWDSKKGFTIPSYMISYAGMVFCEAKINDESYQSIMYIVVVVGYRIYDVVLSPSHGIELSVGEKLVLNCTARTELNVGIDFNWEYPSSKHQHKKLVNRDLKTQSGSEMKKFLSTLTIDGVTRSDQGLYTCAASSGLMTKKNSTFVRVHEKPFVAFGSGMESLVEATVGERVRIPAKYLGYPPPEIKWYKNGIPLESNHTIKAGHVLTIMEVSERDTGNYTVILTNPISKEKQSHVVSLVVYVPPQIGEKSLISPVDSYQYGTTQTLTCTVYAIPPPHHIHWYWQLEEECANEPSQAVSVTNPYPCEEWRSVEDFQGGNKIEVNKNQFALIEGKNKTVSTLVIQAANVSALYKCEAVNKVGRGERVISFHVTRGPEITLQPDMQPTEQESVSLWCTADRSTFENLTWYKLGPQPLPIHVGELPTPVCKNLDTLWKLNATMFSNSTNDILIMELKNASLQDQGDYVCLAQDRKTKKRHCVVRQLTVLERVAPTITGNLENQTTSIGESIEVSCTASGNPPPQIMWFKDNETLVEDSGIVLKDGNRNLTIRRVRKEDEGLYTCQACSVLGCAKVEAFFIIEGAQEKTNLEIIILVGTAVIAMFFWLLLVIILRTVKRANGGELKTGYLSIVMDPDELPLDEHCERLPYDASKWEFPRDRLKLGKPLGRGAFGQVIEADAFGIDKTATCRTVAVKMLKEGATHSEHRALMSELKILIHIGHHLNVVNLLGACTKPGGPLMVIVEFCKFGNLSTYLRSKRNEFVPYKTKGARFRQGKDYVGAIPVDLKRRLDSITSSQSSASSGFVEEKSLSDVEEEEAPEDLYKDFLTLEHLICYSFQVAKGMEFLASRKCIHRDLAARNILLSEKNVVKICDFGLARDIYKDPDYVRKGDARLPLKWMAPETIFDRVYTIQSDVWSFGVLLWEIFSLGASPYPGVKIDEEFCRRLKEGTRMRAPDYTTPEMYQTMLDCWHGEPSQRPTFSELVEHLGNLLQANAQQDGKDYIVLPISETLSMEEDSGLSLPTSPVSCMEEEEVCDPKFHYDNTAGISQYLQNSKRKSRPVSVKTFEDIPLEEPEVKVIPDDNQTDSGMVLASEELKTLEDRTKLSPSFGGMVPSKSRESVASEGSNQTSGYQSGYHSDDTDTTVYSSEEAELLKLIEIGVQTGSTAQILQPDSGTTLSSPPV
Sequence of Serine/threonine-protein kinase 10 (Homo sapiens) (O94804 whole entry, looked up): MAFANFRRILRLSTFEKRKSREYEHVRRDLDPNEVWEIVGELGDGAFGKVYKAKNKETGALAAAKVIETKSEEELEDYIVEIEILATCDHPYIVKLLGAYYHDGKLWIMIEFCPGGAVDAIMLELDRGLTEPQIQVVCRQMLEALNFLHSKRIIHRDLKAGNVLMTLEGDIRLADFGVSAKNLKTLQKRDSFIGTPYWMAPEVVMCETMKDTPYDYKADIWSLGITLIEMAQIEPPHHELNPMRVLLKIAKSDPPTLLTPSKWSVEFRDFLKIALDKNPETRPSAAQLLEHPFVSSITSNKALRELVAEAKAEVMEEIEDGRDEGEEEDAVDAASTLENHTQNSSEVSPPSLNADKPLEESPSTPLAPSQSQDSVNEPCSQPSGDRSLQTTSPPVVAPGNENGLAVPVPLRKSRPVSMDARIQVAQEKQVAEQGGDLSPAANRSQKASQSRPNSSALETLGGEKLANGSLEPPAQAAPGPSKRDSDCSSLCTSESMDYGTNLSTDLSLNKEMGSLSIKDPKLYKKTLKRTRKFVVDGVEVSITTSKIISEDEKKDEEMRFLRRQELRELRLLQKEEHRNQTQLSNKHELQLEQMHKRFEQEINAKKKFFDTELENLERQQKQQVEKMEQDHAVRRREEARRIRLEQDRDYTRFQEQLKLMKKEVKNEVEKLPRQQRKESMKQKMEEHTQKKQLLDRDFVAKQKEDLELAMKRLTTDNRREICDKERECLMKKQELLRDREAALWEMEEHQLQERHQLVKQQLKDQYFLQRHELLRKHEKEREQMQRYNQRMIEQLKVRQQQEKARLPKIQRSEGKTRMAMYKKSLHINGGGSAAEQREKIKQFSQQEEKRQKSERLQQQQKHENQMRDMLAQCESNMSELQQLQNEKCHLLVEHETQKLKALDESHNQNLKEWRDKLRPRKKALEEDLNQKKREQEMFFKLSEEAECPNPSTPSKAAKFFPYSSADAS
Sequence of Tyrosine-protein kinase Lck (Homo sapiens) (P06239 2-509 limits assumed): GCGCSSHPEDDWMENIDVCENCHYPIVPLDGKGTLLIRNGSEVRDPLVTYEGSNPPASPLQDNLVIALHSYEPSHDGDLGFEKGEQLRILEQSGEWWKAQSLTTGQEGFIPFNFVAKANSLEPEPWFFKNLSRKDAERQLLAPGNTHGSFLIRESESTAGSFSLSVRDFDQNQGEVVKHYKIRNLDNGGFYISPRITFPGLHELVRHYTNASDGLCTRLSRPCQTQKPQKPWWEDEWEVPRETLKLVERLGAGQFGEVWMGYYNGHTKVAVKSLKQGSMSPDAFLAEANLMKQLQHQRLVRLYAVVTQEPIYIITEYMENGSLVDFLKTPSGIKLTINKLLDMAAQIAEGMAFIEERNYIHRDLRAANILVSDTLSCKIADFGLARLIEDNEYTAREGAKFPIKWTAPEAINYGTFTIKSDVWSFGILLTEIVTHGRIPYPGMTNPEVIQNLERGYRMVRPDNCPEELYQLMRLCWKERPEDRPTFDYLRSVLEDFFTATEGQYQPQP

SMILES | residual activity [1] | residual activity [2] | residual activity [3] | residual activity [4] | residual activity [5] | residual activity [6] | residual activity [7] | residual activity [8] | residual activity [9] | residual activity [10] | residual activity [11] | residual activity [12] | residual activity [13] | residual activity [14] | residual activity [15] | residual activity [16] | residual activity [17] | residual activity [18] | residual activity [19] | residual activity [20]
Cc1cc(Nc2nc(-c3ccccc3)nc3ccccc23)n[nH]1 | 0% | 14% | 1% | 41% | 5% | 94% | 71% | 66% | 51% | 12% | 5% | 1% | 51% | 18% | 71% | 50% | 10% | 23% |  | 
N#Cc1cnc2cnc(NCc3cccnc3)cc2c1Nc1ccc(F)c(Cl)c1 | 48% | 96% | 94% | 82% | 81% |  |  | 97% |  | 80% |  | 76% | 42% | 27% |  | 96% | 93% | 68% | 95% | 
O=C1NC(=O)/C(=C/c2ccc3c(c2)OC(F)(F)O3)S1 | 108% | 101% | 97% | 94% | 63% | 106% | 106% | 102% | 81% | 83% | 105% | 97% | 110% | 88% | 94% | 89% | 89% | 125% | 106% | 102%
O=C1NC(=O)c2cc(Nc3ccc(F)cc3)c(Nc3ccc(F)cc3)cc21 | 101% | 73% | 119% | 100% | 68% | 117% | 79% | 84% |  |  | 99% | 61% | 100% | 91% | 93% | 89% | 32% | 103% | 112% | 102%
c1ccc(-c2n[nH]c3c2oc2ccccc23)cc1 | 66% |  |  | 92% | 70% |  |  |  | 59% | 32% | 5% | 3% | 88% | 64% |  | 92% | 70% |  |  | 
COc1cc2ncnc(Nc3ccc(Oc4ccccc4)cc3)c2cc1OC |  | 118% | 148% | 93% | 113% | 106% | 110% | 98% | 83% | 148% | 49% | 7% | 78% | 34% | 93% |  |  | 0% | 121% | 102%
CC(C)n1cnc2/c(=N/c3cccc(Cl)c3)nc(NCCO)[nH]c21 | 22% | 92% | 89% | 111% | 81% | 103% | 89% | 105% | 64% | 60% | 85% | 53% | 96% | 80% | 81% | 89% | 47% | 48% | 97% | 96%
CO[C@@H]1[C@H](N(C)C(=O)c2ccccc2)C[C@H]2O[C@]1(C)n1c3ccccc3c3c4c(c5c6ccccc6n2c5c31)C(=O)NC4 | 31% | 7% | 2% | 1% | 1% | 92% | 67% | 91% | 50% | 27% | 3% | 2% | 22% | 4% | 93% | 21% | 9% | 13% | 99% | 95%
CC#CC(=O)Nc1cc2c(Nc3ccc(F)c(Cl)c3)ncnc2cn1 | 92% | 96% | 97% | 51% | 59% | 96% | 72% | 95% | 76% | 61% | 107% | 86% | 100% | 91% | 98% | 96% | 86% | 105% | 103% | 102%
Nc1cccc(-c2cc3c(Oc4cccc(O)c4)ncnc3[nH]2)c1 | 49% | 80% | 19% | 83% | 21% | 102% | 89% | 82% | 94% | 57% | 5% | 2% | 14% | 4% | 11% | 34% | 9% | 3% | 90% | 67%
O=C1c2ccccc2-[n+]2ccc3c([nH]c4ccccc43)c21 | 93% | 95% | 101% | 109% |  | 97% | 87% | 106% | 71% | 62% | 88% | 78% | 91% | 88% | 97% | 94% | 90% | 85% | 92% | 100%
Cc1cc2ncc(-c3ccccc3)nc2cc1C |  | 101% |  | 98% | 81% |  | 99% | 97% | 108% | 70% | 92% | 79% | 109% | 93% | 99% | 89% | 93% |  | 108% | 108%
c1ccc2c(-c3ccncc3)c[nH]c2c1 | 95% | 97% | 101% | 103% |  | 97% | 78% | 93% |  |  | 100% | 78% | 98% | 64% | 90% | 86% | 54% | 102% | 107% | 100%
N#CCCc1ccc2c(c1)-c1[nH]c3ccc([N+](=O)[O-])cc3c1CC(=O)N2 | 52% |  |  |  | 66% |  |  |  | 67% | 43% | 30% | 13% |  |  |  | 57% | 58% | 14% |  | 
O=C(Nc1cccc(Nc2nccc(Nc3cccc(C(F)(F)F)c3)n2)c1)C1CC1 | 56% | 19% | 29% | 76% | 23% | 109% | 61% | 93% | 51% | -3% | 81% | 25% | 26% | 4% | 94% | 66% | 44% | 73% | 102% | 100%
